An excerpt weighted towards active compounds, which were near 12% of everything screened.
BAZ2B inh: inhibitors of human BAZ2B bromodomain | hit rate 4.4% among 360,000 | AlphaScreen BAZ2B-H3K14Ac peptide displacement | AID 504333 | Potency, µM (top dose mostly 114 µM), for inactives: at the highest dose activity change, negative = inhibition, hits mostly inhibitors | Q9UIF8; also: % is scaled to controls: 0 for no effect and ±100 for the full control effect; nearly all actives have a fitted effect of over 60% in size
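Compounds, titrated to a top concentration of 110 uM, were incubated 30 min at room temperature with preformed BAZ2B/acetyl-K14 H3 peptide complex (50 nM each). Proximity signal was measured by AlphaScreen after 20 min with beads.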
JMJD2A Tudor: inhibitors of human JMJD2A Tudor domain; AlphaScreen JMJD2A-Tudor / H3K4me3 peptide binding; Potency, µM (highest dose often 114 µM), without a hit: at the top dose activity change, negative = inhibition, usual class: inhibitors; hit rate 4.4% among 390,000; also: % is scaled to controls: 0 for no effect and ±100 for the full control effect; nearly all actives have a fitted effect of over 50% in size
HP1b binding inh: blocks HP1-beta chromodomain binding to methylated histone tails; P83916; hit rate 0.56% among 390,000; Potency, µM (highest dose often 114 µM), for inactives: at the highest dose activity change, negative = inhibition, most hits filed as inhibitors; AlphaScreen HP1-beta / biotin-H3K9me3 peptide binding; also: nearly all actives have a fitted effect of over 70% in size
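HP1-beta protein (50 nM final) preincubated 30 min at room temperature with biotinylated H3(1-18)K9me3 peptide (50 nM) in PBS pH 7.4, 0.01% Tween-20, then compound added for 30 min. AlphaScreen streptavidin donor/nickel chelate acceptor beads (10 ug/mL final), 30 min dark, luminescence read.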
G9a inh: G9a (human) methyltransferase inhibition | G9a H3K9 monomethylation, AlphaScreen, 2 h | Potency, µM (series often up to 102 µM), inactives show at the top dose activity, negative = inhibition, most hits filed as inhibitors | AID 504332 | hit rate 8.8% among 350,000; also: % is scaled to controls: 0 for no effect and ±100 for the full control effect; nearly all actives have a fitted effect of over 75% in size
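Step 1: enzyme (final 20 nM) with compound, 15 min RT. Step 2: substrate peptide 500 nM and SAM 20 uM, 2 h RT. Step 3: anti-H3K9me1 antibody and AlphaScreen beads, 10 min, then plate read.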
Sfp inh: blocks B. subtilis Sfp PPTase activity; Q9F4F7; Biochemical Sfp PPTase activity, qHTS; Potency, µM, for inactives: largest response in the series, negative = inhibition, most hits filed as inhibitors; hit rate 3.5% among 310,000; AID 1490;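 also: the enzyme is Sfp with the accession as filed and its product quenches rhodamine fluorescence; 0% = enzyme reaction without inhibitor and -100% = no enzyme wells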
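Fluorescence-quenching assay with 15 nM Sfp, 5 uM rhodamine-CoA and 12.5 uM BHQ-2-labelled ybbR peptide in pH 7.6 Hepes/MgCl2 buffer. Enzyme was pre-incubated with compound for 15 min at room temperature. Rate was taken from the 30-min fluorescence change (525/598 nm).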
* = called active by the depositor; u = inconclusive; x = no result shown; [ ] = remark or other dose. Calls follow the shape of the dose curve; as a rule, active = well fitted curve in the direction sought with a large enough effect; inconclusive = small, poorly fitted or top-dose-only effect, or another doubt; inactive = no such curve, though single readings can be large; an effect the other way counts as inactive or inconclusive. Potency is read from the fitted curve at half-maximal effect.

SMILES | BAZ2B inh | JMJD2A Tudor | HP1b binding inh | G9a inh | Sfp inh
O=C(COc1ccccc1F)Nc1nnc(-c2ccncc2)s1 | -34.0% | 20µM* | 21.2% | 70.8µM* | -9.0%
CC1CCCN(C(=O)Cn2c(=O)n(CC3CCC(C(=O)NC(C)C)CC3)c(=O)c3sccc32)C1 (configuration not stated) | 18.1% | -7.3% | 135.3% | 22.7%[59 µM] | x
O=C(CSc1nnc(Cc2ccccc2)n1-c1ccccc1)NNC(=O)Cc1ccccc1 | 3.6% | -16.8% | 35.6% | 15.1%[59 µM] | 27.7%
O=C1c2ccccc2C(Nc2ccc3c(c2)OCCO3)N1Cc1ccc2c(c1)OCO2 (configuration not stated) | 35.5µM* | 39.8µM* | -25.0% | u | -2.0%
CN(C)S(=O)(=O)c1cccc(-c2csc(=Nc3ccccc3)n2CCCN2CCOCC2)c1 | 31.6µM* | 50.1µM* | u | 50.1µM* | -2.3%
Cc1[nH]nc(N)c1-c1ccccc1 | -34.5% | -6.5% | 12.0% | x | 5.3%
CCCCN1CCc2nc(N3CCN(C)CC3)ncc2C1 | -35.4% | -7.9% | 45.7% | u | x
CC(C)CN(Cc1c(O)ccc2ccccc12)CC(C)C | u | -15.5% | 14.2% | x | 4.8%
CC(C)N=C1NN=C(c2cccs2)C(CC(=O)O)S1 (configuration not stated) | -14.4% | -26.1% | u | x | u
CN1CCN(C(c2ccccn2)c2cc(Cl)c3cccnc3c2O)CC1 (configuration not stated) | 11.2µM* | 17.8µM* | 11.2µM* | u | 31.6µM*
OC(CNC1CCCCCC1)COc1cccc2ccccc12 (configuration not stated) | u | 3.55µM* | -18.6% | 44.7µM* | -19.5%
CC1(C)C(=O)NCCN1C(=O)CC1C(=O)NCCN1Cc1cccc(C(F)(F)F)c1 (configuration not stated) | -14.8% | -10.7% | 34.7% | 44.7µM* | 8.9%
COc1ccc(C(C[N+](=O)[O-])c2c(C)cc3ccccn23)cc1 (configuration not stated) | u | u | -16.8% | 35.5µM* | 5.6%
CCC(=O)N1CCc2cc(Br)cc(S(=O)(=O)N3CCCC(C(=O)Nc4cccc(C)c4C)C3)c21 (configuration not stated) | -1.8% | 0.0% | 16.6% | -22.1%[59 µM] | x
COc1ccccc1N1CCN(S(=O)(=O)c2ccc(F)c(C(=O)Nc3ccc(C)c(F)c3)c2)CC1 | -16.6% | u | 42.6% | -26.0%[59 µM] | x
Cc1ccccc1S(=O)(=O)Cc1ccc(C(=O)NCc2ccccc2Cl)o1 | -8.2% | -18.9% | 25.0% | 4.3%[59 µM] | x
C#CCOCCOCCOCCNc1nc(N2CCN(C(=O)CCCCCCCCCCNC(=O)[C@H]([C@@H](C)CC)n3cc(CCCCCN)nn3)CC2)nc(N2CCN(C(=O)CCCCCCCCCCNC(=O)[C@H]([C@@H](C)CC)n3cc(CCCCN=C(N)N)nn3)CC2)n1 | 56.2µM* | x | x | 14.1%[2.33 µM] | x
Cc1ccc(S(=O)(=O)c2cn(C)c3cc(N4CCOCC4)c(F)cc3c2=O)cc1 | -13.2% | -13.5% | 22.9% | 57.3% | 8.3%
Cc1cccc(N(Cc2cc(=O)[nH]c3ccccc23)C(=O)CCl)c1 | -16.9% | 56.2µM* | -2.5% | 5.62µM* | u
Cc1c(C(c2ccc(N(C)C)cc2)c2c(C)n(C)n(-c3ccccc3)c2=O)c(=O)n(-c2ccccc2)n1C | u | -27.5% | u | 50.1µM* | -14.2%
CC(=O)NC1(C(F)(F)F)C(=O)Nc2c1c(=O)[nH]c(=O)n2-c1ccccc1 (configuration not stated) | -23.8% | -11.0% | -9.3% | 5.4% | 16.5%
CC1=NN(c2cccc(Cl)c2)C(=O)C1 | u | -24.5% | 9.9% | 2.7%[59 µM] | 5.0%
Cc1nn(-c2ccccc2)c(C)c1C(=O)Oc1ccccc1 | -8.1% | 31.9% | 73.1% | 167.5% | 1.0%
Cn1nc(Cc2n[nH]c(=S)n2C)c2ccccc2c1=O | 0.5% | 3.98µM* | 31.5% | x | 1.6%
CCN(CC)S(=O)(=O)c1ccc(NC2c3ccccc3C(=O)N2Cc2ccc3c(c2)OCO3)cc1 (configuration not stated) | -0.5% | -18.4% | 14.2% | 39.8µM* | -4.5%
SMILES | BAZ2B inh | JMJD2A Tudor | HP1b binding inh | G9a inh | Sfp inh
Cc1ccc(/C=N/Nc2ccc(F)cc2)s1 | u | u | -7.9% | 50.1µM* | 0.8%
O=C(N/N=C/c1ccncc1)c1ccccc1[N+](=O)[O-] | -16.2% | -6.1% | 39.2% | 9.7%[59 µM] | 2.6%
CCN(CCCNC(=O)CSc1cc(=O)n(C)c2ccccc12)c1ccccc1 | x | u | 10.6% | u | x
COc1ccc(S(=O)(=O)N2CCC(C(=O)N[C@H](C(=O)NCc3ccco3)C(C)C)CC2)cc1 | -3.2% | -4.6% | 35.9% | x | -2.5%
COCc1nnc(NS(=O)(=O)c2ccc(Cl)cc2)s1 | 0.7% | -17.7% | 11.7% | x | 11.6%
Cc1ccc(CNc2nc3ccccc3n3cnnc23)cc1 | 0.6% | -4.7% | 27.4% | 1.7%[59 µM] | 13.0%
O=C(N/N=C/c1cc(Br)cc(Br)c1O)c1cccc(S(=O)(=O)N2CCOCC2)c1 | -1.2% | 89.1µM* | 0.3% | 45.1%[59 µM] | 14.0%
Nc1ccccc1Nc1cccc(C(F)(F)F)c1 | 50.1µM* | u | u | 6.31µM* | 7.4%
COc1ccc(NC(=O)CCCSc2ccccc2)cc1S(N)(=O)=O | -9.6% | 8.8% | 9.5% | -1.0% | 11.0%
C=CCNC(=O)/C(C#N)=C\c1cc(Cl)c(O)c(OCC)c1 | -15.1% | -11.0% | 9.2% | 11.2µM* | 1.0%
CSc1nc(C)c(C(=O)Nc2ccccc2)c(-c2ccco2)c1C#N | 0.1% | -6.2% | 33.3% | -8.0%[59 µM] | 6.8%
CC(C)(C)S(=O)N1Cc2cn(Cc3ccccc3)c(=O)cc2[C@@H]1CCO (some centres not stated) | x | -7.5% | 34.4% | x | x
COc1ccc(Cc2nnc(NC(=O)Cc3cccs3)s2)cc1OC | 28.2µM* | -34.6%[57.1 µM] | u | u | -26.3%
O=C(CSc1nc2c(cnn2-c2cccc(Cl)c2)c(=O)[nH]1)NCC1CCCO1 (configuration not stated) | -6.4% | -18.2% | 21.1% | 1.7%[12.7 µM] | x
COCCN=C1NC(=O)C(CC(=O)Nc2cccc(Cl)c2C)S1 (configuration not stated) | 1.7% | -12.1% | 28.3% | 50.1µM* | -9.4%
CCNC(=O)/C=C1\NC(C)(C)Cc2c1ccc1ccccc21 | -35.6% | -22.7% | 1.1% | 11.2µM* | 13.9%
Cn1sc(=O)n(Cc2ccccc2)c1=O | x | x | x | x | 0.141µM*
Cc1cccc(N2CCN(C(=S)c3ccc([N+](=O)[O-])cc3)CC2)c1 | 11.2µM* | 39.8µM* | 31.6µM* | 3.98µM* | 25.1µM*
Cc1ccc(NC(=O)Cn2c(O)c(N=NC(=O)c3cc([N+](=O)[O-])ccc3O)c3ccccc32)cc1 | u | x | x | x | 13.6%
Cc1cc2nc(/N=C(\N)NC(=O)N3c4ccccc4Sc4ccccc43)nc(C)c2cc1C | -35.3% | -35.2% | 6.2% | 50.1µM* | 6.9%
COc1ccccc1N1CCN(C(=O)c2ccc3nc[nH]c3c2)CC1 | 4.2% | -1.4% | 50.6% | 7.9%[59 µM] | -0.3%
Cc1ccc(NC(=O)Cn2c(=O)n(-c3ccc(C)cc3)c(=O)c3ccc(C(=O)NCc4ccccc4Cl)cc32)cc1 | x | 5.7% | 31.0% | 8.5%[59 µM] | x
CS(=O)(=O)O/N=C1\CCCCC1c1ccc([N+](=O)[O-])cc1[N+](=O)[O-] (configuration not stated) | -19.5% | -7.0% | 21.7% | 39.8µM* | -7.8%
CN(C)c1ccc(/C=N/N2C(=S)SC(C)(C)C2N(O)C(=O)Nc2ccc([N+](=O)[O-])cc2)cc1 (configuration not stated) | u | 56.2µM* | u | 15.7%[12.7 µM] | 19.2%
O=C(Nc1ncnc2sc3c(c12)CCCC3)c1ccncc1 | -20.4% | 2.7% | 12.3% | 44.7µM* | 12.5%
